# Results filed as inconclusive are left out. Where a call stands in place of a potency, no number is given. A number with no mark means an inactive call. Activity calls are given as the source filed them. Calls come from the whole dose curve; as a rule, active = well fitted curve in the direction sought with a large enough effect; inconclusive = small, poorly fitted or top-dose-only effect, or another doubt; inactive = no such curve, though single readings can be large; an effect the other way counts as inactive or inconclusive.
# Columns and labels:
# [1] = qHTS of pediatric cancer cell lines to identify multiple opportunities for drug repurposing: Primary screen for SJ-GBM2 cells (AID 1347091); note: potency is the fitted concentration of half-maximal effect
# Procedure, shortened: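 Cell viability, CellTiter-Glo luminescence; 500-1,000 cells/well, 8- or 11-point titration, 48 h compound exposure at 37 degrees C, 5% CO2. Controls: DMSO neutral, bortezomib 2.3 µM final as positive.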
# [2] = qHTS of pediatric cancer cell lines to identify multiple opportunities for drug repurposing: Primary screen for SK-N-MC cells (AID 1347093); note: potency is the fitted concentration of half-maximal effect
# Procedure, shortened: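 Metabolically active cells were quantified by ATP-dependent luminescence (CellTiter-Glo, 15 min at room temperature) following 48 h treatment. Cells had been plated at 500-1,000 per well and settled for 5 h beforehand.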
# [3] = qHTS of pediatric cancer cell lines to identify multiple opportunities for drug repurposing: Primary screen for BT-37 cells (AID 1347094); note: potency is the fitted concentration of half-maximal effect
# Procedure, shortened: (§1)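 Following a 5-hour attachment period, cells at 500-1,000/well received compounds and were cultured for 48 hours. CellTiter-Glo was added and luminescence read to estimate viable, metabolically active cells.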
# [4] = qHTS of pediatric cancer cell lines to identify multiple opportunities for drug repurposing: Primary screen for NB-EBc1 cells (AID 1347095); note: potency is the fitted concentration of half-maximal effect
# Procedure, shortened: as §1
# [5] = qHTS of pediatric cancer cell lines to identify multiple opportunities for drug repurposing: Primary screen for Saos-2 cells (AID 1347097); note: nearly all actives have a fitted effect of over 40% in size; note: potency is the fitted concentration of half-maximal effect
# Procedure, shortened: as §1
# [6] = qHTS of pediatric cancer cell lines to identify multiple opportunities for drug repurposing: Primary screen for SK-N-SH cells (AID 1347098); note: nearly all actives have a fitted effect of over 65% in size; note: potency is the fitted concentration of half-maximal effect
# Procedure, shortened: (§2)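 Cells (500-1,000/well) rested 5 h, then received compounds for 48 h; metabolically active cells were measured by CellTiter-Glo luminescence. Final concentrations spanned up to 46 µM (MIPE, 11-point) or 0.59 nM-46 µM (NPC, 8-point) in primary screens, 11-point in follow-ups.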
# [7] = qHTS of pediatric cancer cell lines to identify multiple opportunities for drug repurposing: Primary screen for NB1643 cells (AID 1347099); note: nearly all actives have a fitted effect of over 50% in size
# Procedure, shortened: as §1
# [8] = qHTS of pediatric cancer cell lines to identify multiple opportunities for drug repurposing: Primary screen for BT-12 cells (AID 1347101); note: nearly all actives have a fitted effect of over 25% in size; note: potency is the fitted concentration of half-maximal effect
# Procedure, shortened: as §2
# [9] = qHTS of pediatric cancer cell lines to identify multiple opportunities for drug repurposing: Primary screen for Rh18 cells (AID 1347102); note: nearly all actives have a fitted effect of over 65% in size; note: potency is the fitted concentration of half-maximal effect
# Procedure, shortened: as §2
# [10] = qHTS of pediatric cancer cell lines to identify multiple opportunities for drug repurposing: Primary screen for OHS-50 cells (AID 1347103); note: nearly all actives have a fitted effect of over 40% in size; note: potency is the fitted concentration of half-maximal effect
# Procedure, shortened: as §2
# [11] = qHTS of pediatric cancer cell lines to identify multiple opportunities for drug repurposing: Primary screen for RD cells (AID 1347104); note: nearly all actives have a fitted effect of over 55% in size
# Procedure, shortened: as §1
# [12] = qHTS of pediatric cancer cell lines to identify multiple opportunities for drug repurposing: Primary screen for MG 63 (6-TG R) cells (AID 1347105); note: nearly all actives have a fitted effect of over 50% in size
# Procedure, shortened: as §1
# [13] = qHTS of pediatric cancer cell lines to identify multiple opportunities for drug repurposing: Primary screen for control Hh wild type fibroblast cells (AID 1347106);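 note: series mostly up to about 46 µM; a drop in luminescence marks cytotoxicity and a rise apparent proliferation; nearly all actives have a fitted effect of over 55% in size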
# Procedure, shortened: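 Viability after 48 h compound treatment at 37C, 500-1,000 cells/well, read as ATP luminescence with CellTiter-Glo. Primary screens used 11-point (MIPE, 0.78 nM-46 µM) or 8-point (NPC, 0.59 nM-46 µM) final concentrations; follow-up screens used 11-point dilutions.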
# [14] = qHTS of pediatric cancer cell lines to identify multiple opportunities for drug repurposing: Primary screen for Rh30 cells (AID 1347107); note: series mostly up to about 46 µM; nearly all actives have a fitted effect of over 75% in size
# Procedure, shortened: as §2
# [15] = qHTS of pediatric cancer cell lines to identify multiple opportunities for drug repurposing: Primary screen for U-2 OS cells (AID 1347096); note: nearly all actives have a fitted effect of over 50% in size
# Procedure, shortened: as §2
# [16] = qHTS of pediatric cancer cell lines to identify multiple opportunities for drug repurposing: Primary screen for LAN-5 cells (AID 1347100); note: potency is the fitted concentration of half-maximal effect
# Procedure, shortened: as §2
# [17] = qHTS of pediatric cancer cell lines to identify multiple opportunities for drug repurposing: Primary screen for Rh41 cells (AID 1347108);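 note: series mostly up to about 46 µM; luminescence drop marks cytotoxic hits; nearly all actives have a fitted effect of over 70% in size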
# Procedure, shortened: as §1
# [18] = qHTS of pediatric cancer cell lines to identify multiple opportunities for drug repurposing: Primary screen for A673 cells (AID 1347092); note: nearly all actives have a fitted effect of over 45% in size; note: potency is the fitted concentration of half-maximal effect
# Procedure, shortened: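 A673 cells (500-1,000 cells/well) were treated 48 hours at 37 degrees C with compounds at 11-point (0.78 nM to 46 µM) or 8-point (0.59 nM to 46 µM) dilutions. Viability read by CellTiter-Glo luminescence; concentration-response curves fitted.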
SMILES,Potency [1],Potency [2],Potency [3],Potency [4],Potency [5],Potency [6],Potency [7],Potency [8],Potency [9],Potency [10],Potency [11],Potency [12],Potency [13],Potency [14],Potency [15],Potency [16],Potency [17],Potency [18]
NC[C@H]1O[C@H](O[C@H]2[C@@H](O)[C@@H](O[C@H]3O[C@H](CO)[C@@H](O)[C@H](N)[C@@H]3O)[C@H](N)C[C@@H]2N)[C@H](N)C[C@H]1O,inactive,inactive,inactive,inactive,inactive,inactive,inactive,inactive,inactive,inactive,inactive,inactive,inactive,inactive,–,–,–,–
C[C@H](CCC(=O)O)[C@H]1CC[C@H]2[C@@H]3[C@H](O)C[C@@H]4C[C@H](O)CC[C@]4(C)[C@@H]3CC[C@]12C,inactive,inactive,inactive,inactive,inactive,inactive,–,inactive,inactive,inactive,inactive,inactive,inactive,inactive,inactive,inactive,inactive,–
OCCNC1CCCc2c1[nH]c1ccc(-c3ccccc3)cc21 (configuration not stated),23.5 µM (active),–,24.3 µM (active),–,18.7 µM (active),–,inactive,30.6 µM (active),20.9 µM (active),24.3 µM (active),–,inactive,inactive,–,–,26.4 µM (active),–,23.5 µM (active)
O=C(O)C(=O)Nc1cccc(C2=NN=N[N]2)c1,inactive,inactive,inactive,inactive,inactive,inactive,inactive,inactive,–,inactive,inactive,inactive,inactive,inactive,inactive,–,inactive,–
Oc1cc2c(cc1O)C1c3ccc(O)c(O)c3OCC1(O)C2 (configuration not stated),inactive,–,inactive,–,inactive,inactive,inactive,inactive,inactive,inactive,inactive,inactive,inactive,inactive,inactive,inactive,–,inactive
N#CC(=C(N)Sc1ccc(N)cc1)c1ccccc1C(F)(F)F,inactive,–,–,–,–,4.82 µM (active),inactive,–,inactive,–,–,inactive,–,inactive,inactive,–,–,inactive
Cc1cnn(C)c1C(=O)Nc1cc(Nc2ccc3c(C=Cc4ccccn4)n[nH]c3c2)ccc1F,18.7 µM (active),–,24.3 µM (active),–,20.9 µM (active),–,–,10.9 µM (active),–,38.5 µM (active),–,–,inactive,–,–,–,–,14.8 µM (active)
CCC[C@H]1C[C@H](C(=O)N[C@@H]([C@@H]2O[C@@H](SC)[C@@H](O)[C@@H](O)[C@@H]2O)[C@H](C)Cl)N(C)C1,inactive,inactive,inactive,inactive,inactive,inactive,inactive,inactive,inactive,inactive,inactive,inactive,inactive,inactive,inactive,inactive,–,–
Cc1noc(-c2ccc(CSCCC(=O)O)cc2)c1NC(=O)OC(C)c1ccccc1Cl (configuration not stated),inactive,–,inactive,–,–,inactive,–,inactive,inactive,inactive,–,–,inactive,inactive,inactive,inactive,inactive,inactive
CC1=C(C(=O)Nc2cc3cn[nH]c3cc2F)C(c2ccc(Cl)cc2F)N=C(c2ccnc(Cl)c2)N1 (configuration not stated),5.9 µM (active),11.8 µM (active),24.3 µM (active),10.5 µM (active),5.9 µM (active),19.2 µM (active),–,–,–,–,–,–,inactive,inactive,inactive,9.35 µM (active),–,–
CCCCCCCCCCCCCCCC(=O)OC[C@@H](NC(=O)C(Cl)Cl)[C@H](O)c1ccc([N+](=O)[O-])cc1,inactive,inactive,inactive,inactive,inactive,inactive,inactive,inactive,inactive,inactive,inactive,inactive,inactive,inactive,inactive,–,inactive,–
Cc1cn([C@@H]2O[C@H](CO)[C@@H](O)[C@H]2F)c(=O)[nH]c1=O,inactive,–,–,inactive,inactive,inactive,inactive,–,inactive,inactive,inactive,inactive,inactive,inactive,inactive,inactive,–,inactive
CC(Oc1ccc(O)cc1)(P(=O)(O)O)P(=O)(O)O,inactive,–,inactive,–,inactive,inactive,inactive,–,inactive,inactive,inactive,inactive,inactive,inactive,–,inactive,–,inactive

# Reference: PubChem BioAssay (NCATS)
